# Reference: PubChem BioAssay AID602281 (The Scripps Research Institute Molecular Screening Center, 2012)
# Among all 360,000 compounds or so, about 2,900 (0.81%) were called active. What follows is part of a selection rich in actives, with near analogues and random picks from the rest. Unmarked numbers belong to inactive results.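 The calls were made as follows: active = inhibition above the mean inhibition across every tested compound plus 3 SD (cut at about 22% in these data); inactive = the rest.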
# Molecular target: Perilipin-5 (Homo sapiens) + 1-acylglycerol-3-phosphate O-acyltransferase ABHD5 (Homo sapiens) (UniProt Q00G26+Q8WTS1)
# Sequence (Q00G26 whole entry, looked up): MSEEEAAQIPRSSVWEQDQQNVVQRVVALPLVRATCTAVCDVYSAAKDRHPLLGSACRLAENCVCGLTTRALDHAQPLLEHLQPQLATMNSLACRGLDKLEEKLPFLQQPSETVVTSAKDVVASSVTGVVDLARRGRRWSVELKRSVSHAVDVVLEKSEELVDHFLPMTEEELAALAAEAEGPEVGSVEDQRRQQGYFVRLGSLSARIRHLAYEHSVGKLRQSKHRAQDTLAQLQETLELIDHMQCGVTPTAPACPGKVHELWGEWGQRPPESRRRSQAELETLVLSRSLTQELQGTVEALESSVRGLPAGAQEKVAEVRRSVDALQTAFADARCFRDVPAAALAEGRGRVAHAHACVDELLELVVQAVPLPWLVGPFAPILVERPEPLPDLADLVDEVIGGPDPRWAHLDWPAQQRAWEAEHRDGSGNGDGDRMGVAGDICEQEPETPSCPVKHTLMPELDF
# Sequence (Q8WTS1 whole entry, looked up): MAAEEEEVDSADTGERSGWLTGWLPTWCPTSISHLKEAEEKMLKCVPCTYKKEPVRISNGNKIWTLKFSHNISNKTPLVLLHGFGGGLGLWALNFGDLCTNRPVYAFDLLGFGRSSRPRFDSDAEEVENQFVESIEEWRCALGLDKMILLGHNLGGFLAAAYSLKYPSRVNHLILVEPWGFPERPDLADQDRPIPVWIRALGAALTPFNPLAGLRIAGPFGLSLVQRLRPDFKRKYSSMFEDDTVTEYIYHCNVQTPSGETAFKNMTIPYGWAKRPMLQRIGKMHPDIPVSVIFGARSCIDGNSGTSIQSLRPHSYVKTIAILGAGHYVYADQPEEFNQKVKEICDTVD
# Assay: blockers of ABHD5 binding to perilipin-5 – cell lysate, split luciferase complementation, luminescence, primary screen (AID 602281);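 also: 0% = DMSO only wells and the 100% control is not disclosed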
# Conditions: Split G. princeps luciferase complementation, 4 h, at 4 µM, active compounds read high
row,SMILES,inhibition
1,O=c1[nH][nH]c2c1[C@H](c1ccc(Cl)cc1)O[C@H](CCc1ccccc1)C2,29.6% (active)
2,CN1CCN(C2Cc3ccc(Cl)cc3Sc3ccc(F)cc32)CC1 (stereo not given),10.5%
3,NC(=O)C(Cc1ccccc1)NC(=O)C12CC3CC(CC(C3)C1)C2 (stereo not given),-7.59%
4,C=CCNC(=S)/N=c1/ccccn1Cc1ccccc1,-6.7%
5,O=C(CCSc1ccccc1)NCCSc1ccccn1,4.14%
6,Cc1ccc(C(=O)CSc2nc3ccccc3c(=O)n2N)o1,-5.64%
7,CCOCN(C(=O)Cn1c(C(C)O)nc2ccccc21)c1c(C)cccc1CC (stereo not given),-2.38%
8,CN(C)C(=O)COC(=O)c1cccc(S(=O)(=O)N2CC3(C)CC2CC(C)(C)C3)c1 (stereo not given),-4.49%
9,COc1ccc(C(=O)C(OP(=O)(OC)OC)c2ccccc2OC)cc1 (stereo not given),0.08%
10,Cc1ccccc1CN1C[C@@H]2C[C@@H](c3cn(C)nc3-c3ccccc3)N3CCC[C@@]23C1=O,22.1% (active)
11,COc1ccccc1C(=O)Nc1nc2nc(-c3ccccc3)cc(=O)n2[nH]1,-1.37%
12,Cc1nc(-c2ccccc2)sc1-c1nc(-c2ccccc2)ncc1S(=O)(=O)c1ccccc1,2.52%
13,Cc1cccc(NS(=O)(=O)c2ccc(C)c(C(=O)NCc3cccnc3)c2)c1,3.74%
14,O=C(c1ccc2c(c1)C(=O)N(c1ccc(Cl)cc1)C2=O)N1CCN(c2ccccn2)CC1,0.95%
15,CC1(C(=O)NS(=O)(=O)c2ccccc2)CCN1C(=O)C/C=C/c1ccccc1 (stereo not given),11%
16,COc1ccc(CCNC(=O)c2ccc(CS(=O)(=O)c3ccc(Br)cc3)o2)cc1OC,5.5%
17,CC(OC(=O)CCCOc1ccccc1)C(=O)Nc1ccc(Cl)cn1 (stereo not given),-0.81%
18,COc1cc(C(O)c2nc(-c3cccc(C(=O)O)c3)cs2)ccc1F (stereo not given),7.06%
19,CCCCn1c(N)c(N(CCOC)C(=O)c2cccc(S(=O)(=O)N(C)c3ccccc3)c2)c(=O)[nH]c1=O,-4.97%
20,OCCCC1CCCCN1Cc1nc(Cc2ccccc2Cl)no1 (stereo not given),0.62%
21,COc1ccc(C(=O)c2c3ccc([N+](=O)[O-])cc3[n+]([O-])n2CCCN)cc1,-9.06%
22,CCN1C(=O)/C(=C2\SC(N3CCCCC3)=NC2=O)c2ccccc21,-2.55%
23,CN1CCC[C@@H]1CCO[C@](C)(c1ccccc1)c1ccc(Cl)cc1,24.5% (active)
24,COCCNC(=O)CN(Cc1ccco1)C(=O)CCC(=O)Nc1nccs1,7.43%
25,NC(=O)c1ncn([C@@H]2O[C@H](CNCc3cnc(N4CCOCC4)s3)[C@@H](O)[C@H]2O)n1,-2.34%

row,SMILES,inhibition
1,COc1ccc(C2=NO[C@@H]3C(=O)N(Cc4ccccc4)C(=O)[C@H]23)cc1OC,3.37%
2,COCCN1CCn2c(nc3cc(NS(C)(=O)=O)ccc32)C1,3.04%
3,COC(=O)[C@@H]1C[C@@]2(O)[C@H](O)[C@H](O)[C@H](O)C[C@H]2N1Cc1ccc(C(C)(C)C)cc1,6.53%
4,O=C(NCC(=O)N(Cc1cccs1)C(C(=O)NC1CCCCC1)c1ccco1)c1cccs1 (stereo not given),-12.1%
5,O=c1cc(O)c(-c2cccc(C(F)(F)F)c2)c(Cl)[nH]1,1.03%
6,Cc1ccc(C(=O)NC(=S)NCc2cccnc2)cc1,2.77%
7,CCc1nnc(NC(=O)C2CC(=O)N(c3ccc4c(c3)OCCO4)C2)s1 (stereo not given),-9.44%
8,COc1ccccc1C(=O)NCC(=O)OCC(=O)NNC(=O)c1ccc(Br)cc1,-4.52%
9,COc1ccc(/C(O)=C2/C(=O)C(=O)N(CC3CCCO3)C2c2ccc(OC)c(OC)c2)cc1 (stereo not given),1.46%
10,O=C1CC[C@@H](C(=O)N2CSC[C@@H]2C(=O)Nc2ccc(C(F)(F)F)cc2)N1,-0.42%
11,CCOCCOC(=O)C1=C(C)N(C)C(=O)NC1c1ccccc1F (stereo not given),2.63%
12,CCC(C(=O)NC(C)(C)C)n1c(-c2ccccc2)nc2ccccc21 (stereo not given),9.54%
13,Cc1cc2c(cc1S(=O)(=O)NCc1ccc(Cl)cc1)OCC(=O)N2,5.73%
14,COc1cccc(C2CC(c3ccccc3)=NN2S(=O)(=O)c2ccccc2)c1OC (stereo not given),-7.74%
15,CN(CCO)S(=O)(=O)c1ccc2c(c1)C(=O)c1cc(S(=O)(=O)N(C)CCO)ccc1-2,-0.45%
16,CC1CCCCC1NC(=O)CSc1nnc(-c2ccncc2)n1CCCN(C)C (stereo not given),3.79%
17,COc1ccc(N/C=C(\C2OC(=O)c3ccccc32)[N+](=O)[O-])cc1 (stereo not given),42.9% (active)
18,COc1ccc(C(=O)/C=C/c2cccnc2)c(OC)c1,22.4% (active)
19,Cc1nc(-c2ccccc2)sc1C(=O)/C=C/c1ccccc1,36% (active)
20,CC1CC(C)CN(CC(=O)Nc2ccc(S(N)(=O)=O)cc2)C1 (stereo not given),-3.77%
21,CCOC(=O)CSc1nc(C)c(Oc2ccc(Cl)cc2Cl)c(=O)[nH]1,-1.81%
22,COCCN(CCOC)c1nc(N)c2c(N)nc3c(c2c1C#N)CC(=O)N3Cc1ccc(Cl)cc1,32.7% (active)
23,Cn1c2ccccc2c(=O)c2c(=O)n(Cc3ccco3)c(COc3ccccc3)nc21,40.1% (active)
24,CC1(C(=O)O)CCN1C(=O)/C=C/c1ccccc1 (stereo not given),-1.15%
25,CC(=O)N1CSCC1C(=O)O (stereo not given),3.52%
